This note sets out measurements from PubChem BioAssay.

Calls of active or inactive are those of the source.

One assay has as its target Albumin (Bos taurus) (UniProt P02769). Kind of assay: compounds binding labelled BSA control protein – biochemical, small-molecule microarray, Alexa647 label, 635/667 nm fluorescence, artefact control for SMM control protein annotation, profiling panel (AID 1118).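 Also: score merges 667 nm emission intensity and signal-to-noise per printed compound spot.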 The conditions noted are these: BSA-A647 binding, fluorescence 635 nm, higher = more signal.
Assay [1] in a line: probe aXIP binding to arrayed compounds – biochemical, NeuroSMM set, 635/667 nm fluorescence, primary screen (AID 1119).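 Also: probe is the protein aXip251-270 applied at 1 µg/mL to compound-printed slides; binding of probe to printed compounds measured as 667 nm fluorescence plus signal to noise.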 The note with it: small-molecule microarray, higher = more signal, called active from +8 up or from −8 down.
Assay [2] can be described thus: probe aNOTCH3 binding on compound microarray – biochemical, small-molecule microarray, 635/667 nm fluorescence, primary screen (AID 1120).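 Also: probe is a biotin-tagged antibody raised against NOTCH3 rather than NOTCH3 protein; score merges spot fluorescence near 667 nm with spot signal to noise.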 The note with it: higher = more signal.
Assay [3] in a line: probe aNOTCH2 binding on compound microarray – biochemical, small-molecule microarray, 635/667 nm fluorescence, primary screen (AID 1121).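 Also: score merges feature fluorescence read at 667 nm with its signal to noise.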 The note with it: higher = more signal.
Assay [4] has as its target Carbonic anhydrase 2 (Homo sapiens) (UniProt P00918). Put plainly: compounds binding carbonic anhydrase 2 – biochemical, small-molecule microarray, Alexa647-labelled CAII, profiling panel (AID 1122). The conditions noted are these: CAII-A647 binding fluorescence, higher = more signal.
Assay [5] is described as follows: COS7 lysate on small-molecule microarray, probe aHis, 635 nm (AID 1123).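 Also: z-score combines 667nm fluorescence intensity with signal-to-noise per printed compound spot.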 The conditions noted are these: COS7 cell lysate, fluorescence, higher = more signal.
The nature of assay [6]: probe aLAP1 signal on lysate-treated microarray – cell lysate, small-molecule microarray, COS7 lysate, primary screen (AID 1124).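 Also: lysate comes from COS7 cells expressing LAP1 and is applied at 0.3 µg/mL; score merges spot fluorescence near 667 nm with signal-to-noise over triplicate slides.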 The note with it: probe aLAP1, fluorescence, higher = more signal.
Another assay deals with Sam68 (KHDRBS1). Put plainly: compounds binding KHDRBS1 protein – biochemical, small-molecule microarray, 635 nm fluorescence, primary screen (AID 1125).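 Also: score merges 667 nm channel intensity with signal to noise over triplicate slides.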 The note with it: higher = more signal.
Assay [7] relates to Chordin-like protein 2 (CHRDL2). Put plainly: compounds binding chordin-like 2 – biochemical, small-molecule microarray, 635 nm fluorescence, primary screen (AID 1126).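 Also: printed compound slides probed with Chrdl2 protein at 4 µg/mL for 1 h at 4 C; score merges 667 nm emission intensity with signal to noise over three replicate slides.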 The note with it: fluorescence 635 nm, higher = more signal.
Assay [8] deals with Concanavalin-A (Canavalia ensiformis) (UniProt P02866). Kind of assay: compounds binding concanavalin A lectin – biochemical, small-molecule microarray, Alexa647 label, 635 nm, artefact control for SMM control protein annotation, primary screen (AID 1127).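 Also: z combines 667 nm emission intensity with signal-to-noise across three replicate slides.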 The note with it: ConA-A647 binding fluorescence, higher = more signal.
Chain of Concanavalin-A (Canavalia ensiformis) (P02866 whole entry, looked up): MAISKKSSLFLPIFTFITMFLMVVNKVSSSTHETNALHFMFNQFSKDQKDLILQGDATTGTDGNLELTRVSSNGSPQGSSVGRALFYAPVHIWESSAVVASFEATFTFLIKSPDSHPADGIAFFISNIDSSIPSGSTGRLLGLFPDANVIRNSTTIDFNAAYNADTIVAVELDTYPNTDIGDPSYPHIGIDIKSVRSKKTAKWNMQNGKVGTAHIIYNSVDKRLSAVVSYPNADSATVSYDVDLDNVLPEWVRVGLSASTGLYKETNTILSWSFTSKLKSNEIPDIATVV

Chain of Albumin (Bos taurus) (P02769 whole entry, looked up): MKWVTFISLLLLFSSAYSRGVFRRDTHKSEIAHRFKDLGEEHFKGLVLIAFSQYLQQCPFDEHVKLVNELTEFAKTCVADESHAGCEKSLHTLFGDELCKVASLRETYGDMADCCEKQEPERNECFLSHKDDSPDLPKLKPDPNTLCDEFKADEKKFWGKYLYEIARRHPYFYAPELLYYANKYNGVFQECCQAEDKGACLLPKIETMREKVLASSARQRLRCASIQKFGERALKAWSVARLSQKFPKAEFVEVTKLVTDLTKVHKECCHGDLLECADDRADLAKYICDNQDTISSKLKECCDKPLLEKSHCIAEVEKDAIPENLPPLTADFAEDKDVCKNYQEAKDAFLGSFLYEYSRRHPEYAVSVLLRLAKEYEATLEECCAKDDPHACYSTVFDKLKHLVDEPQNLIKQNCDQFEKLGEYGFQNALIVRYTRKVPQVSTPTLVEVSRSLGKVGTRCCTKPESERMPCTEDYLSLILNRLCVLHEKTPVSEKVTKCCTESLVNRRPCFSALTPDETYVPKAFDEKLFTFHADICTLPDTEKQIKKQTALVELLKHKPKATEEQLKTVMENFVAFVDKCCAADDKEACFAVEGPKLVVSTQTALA

Turning to `C=CCNC(=O)[C@@H]1[C@H]2C(=O)O[C@H](c3ccccc3)[C@H](c3ccccc3)N2[C@H](c2ccc(OCCO)cc2)[C@@]12C(=O)Nc1ccc(C#Cc3ccc(OC)cc3)cc12`, the composite z-score in the assay with Albumin (Bos taurus) was 0.77; in assay [2], 0.102; in assay [3], -0.0464; in [4], 0.331; in assay [5], 1.14; in assay [6] it was 0.606. Further, the composite z-score in the assay with Sam68 (KHDRBS1) was found to be 1.3; in assay [7], 0.605; in assay [8], 1.13. Moreover, the composite Z-score in assay [1] is 0.883 (inactive).
As for `C=CCOC(=O)[C@@H]1[C@H]2C(=O)O[C@H](c3ccccc3)[C@H](c3ccccc3)N2[C@H](c2ccc(OCCOC(=O)[C@@H]3C[C@@H]4C(=O)N[C@@H](CCCCN(C)C)C(=O)N4[C@@H]3c3ccc(O)cc3)cc2)[C@@]12C(=O)Nc1ccc(I)cc12`, the composite z-score in the assay with Albumin (Bos taurus) was 0.848; in [2], 0.0738; in assay [3], -0.177; in assay [4], 0.275; in assay [5] it was 1.83; in assay [6], -0.157. The figures for the composite z-score (with Sam68 (KHDRBS1); in [7]; in assay [8]) were 1.29, 1.15 and 1.16, respectively. The composite Z-score in [1] is 0.412 (inactive).
Regarding `C=CCC(OC(C)=O)[C@@H]1[C@@H](N(Cc2ccc(-c3cccc(C(F)(F)F)c3)o2)C(=O)c2ccc(-c3ccccc3)cc2)c2cc(OCCCO)ccc2N1C(=O)c1ccc(-c2ccccc2)cc1` (stereo not given in full), the composite z-score was 0.0046 with Albumin (Bos taurus); -0.0957 in assay [2]; -0.126 in [3]; -0.0098 in assay [4]; 0.0291 in assay [5]; -0.128 in assay [6]. Besides, the composite z-score is -0.197 in the assay with Sam68 (KHDRBS1), -0.0179 in [7] and -0.639 in [8]. Further, the composite Z-score in assay [1] is 0.111 (inactive).
For the compound `CC(C)OC(=O)C=C1C[C@@H](c2ccccc2C(F)(F)F)O[C@@H](c2ccccc2C(F)(F)F)O1`, the composite z-score is 0.629 with Albumin (Bos taurus); -0.0044 in assay [2]; -0.216 in [3]; -0.0962 in [4]; 0.387 in [5]; 0.354 in assay [6]. In addition, the composite z-score in the assay on Sam68 (KHDRBS1) was 0.609; in assay [7], 0.0577; in assay [8], 0.257. Moreover, the composite Z-score in [1] is -0.309 (inactive).
As to `CCN(CC)c1ccc(N2CC=CC34O[C@@H]5/C=C\CCCOC(=O)C5[C@H]3C(=O)N(CCO)[C@@H]4C2=O)cc1` (stereo not given in full), the composite z-score with Albumin (Bos taurus) was -0.633; in assay [2], -0.299; in [3], -0.14; in assay [4] it was 0.78; in [5], 0.534; in [6], 0.485. The composite z-score in the assay on Sam68 (KHDRBS1) was -0.526; in [7], -1.39; in [8], -0.362. In addition, in assay [1], the composite Z-score was 0.858 (inactive).
For the compound `CCC(CC)C(O)C1C=CC2C(=O)N(C)C(=O)C2N1Nc1ccccc1` (stereo not given), the composite z-score in the assay with Albumin (Bos taurus) was 0.333; in assay [2], 0.149; in assay [3] it was -0.05; in assay [4], 0.652; in [5] it was 2.5; in [6], 0.515. Also, the composite z-score is 1.07 in the assay on Sam68 (KHDRBS1), -0.237 in assay [7] and 1.2 in [8]. Also, the composite Z-score in assay [1] was -0.574 (inactive).
Take `COCCOC(=O)N1C(=O)[C@@]2(c3cc(C#CCCO)ccc31)[C@H](c1ccc(OCCO)cc1)N1[C@H](c3ccccc3)[C@H](c3ccccc3)OC(=O)[C@H]1[C@@H]2C(=O)N1CCN(c2ncccn2)CC1`: the composite z-score with Albumin (Bos taurus) is 0.679; in assay [2], 0.162; in assay [3] it was -0.161; in assay [4] it was 0.31; in [5] it was 2.03; in [6], 0.602. The composite z-score in the assay on Sam68 (KHDRBS1) is 1.29; in assay [7], 0.718; in assay [8], 1.15. Moreover, in [1], the composite Z-score is -0.114 (inactive).
`COc1ccc(C(=O)Nc2ccc(CN3C(=O)[C@@]4(O[C@@H](CCO)[C@H]([Si](C)(C)c5ccc(OC)cc5)[C@H]4C)c4ccccc43)cc2)cc1`: the composite z-score in the assay with Albumin (Bos taurus) was -0.338; in assay [2], 0.0034; in assay [3], -0.0999; in [4] it was 0.531; in [5] it was 0.81; in assay [6] it was 0.292. The composite z-score was 1.3 with Sam68 (KHDRBS1), 0.959 in [7] and 1.14 in [8]. Besides, in [1], the composite Z-score was 0.673 (inactive).
For `COCCOC(=O)N1C(=O)[C@@]2(c3cc(C#CCCO)ccc31)[C@H](C(=O)N1CCN(c3ncccn3)CC1)[C@H]1C(=O)O[C@H](c3ccccc3)[C@H](c3ccccc3)N1[C@@H]2c1ccccc1OCCO`, the composite z-score is 0.922 in the assay with Albumin (Bos taurus); 0.195 in [2]; -0.134 in assay [3]; 0.582 in [4]; 1.76 in assay [5]; 0.186 in [6]. In addition, the values for the composite z-score (with Sam68 (KHDRBS1); in assay [7]; in assay [8]) were 1.31, 0.207 and 1.14, respectively. In addition, the composite Z-score in assay [1] was -0.07 (inactive).
Turning to `COc1ccc(C(=O)Nc2cccc(CN3C(=O)[C@]4(O[C@H](CCO)[C@@H]([Si](C)(C)c5ccc(OC)cc5)[C@@H]4C)c4ccccc43)c2)cc1`, the composite z-score in the assay with Albumin (Bos taurus) was 0.0296; in assay [2], 0.0297; in assay [3], -0.112; in [4], 0.41; in assay [5], 0.787; in assay [6] it was 0.593. Further, the results for the composite z-score (in the assay on Sam68 (KHDRBS1); in [7]; in [8]) were 1.21, 0.379 and 1.13, respectively. The composite Z-score in [1] was -0.494 (inactive).
On to `C=C(C)C1C(=C)CN([C@H](CO)c2ccccc2)C1=O` (stereo not given in full), for which the composite z-score in the assay with Albumin (Bos taurus) is 0.16; in assay [2], -0.0967; in assay [3], -0.133; in assay [4], -0.0056; in assay [5], -0.583; in assay [6] it was -0.133. Also, the figures for the composite z-score (in the assay with Sam68 (KHDRBS1); in [7]; in [8]) were -0.245, 0.117 and -0.844, respectively. Also, in [1], the composite Z-score was 1.66 (inactive).
With `C=C(CCCC)/C(=C/C[C@@H](OC(C)=O)c1ccccc1OCCO)c1cnc2ccccc2c1`, the composite z-score is 0.263 with Albumin (Bos taurus); 0.033 in [2]; -0.0209 in assay [3]; 0.684 in assay [4]; 0.206 in assay [5]; 0.719 in assay [6]. The composite z-score was 0.97 in the assay on Sam68 (KHDRBS1), 0.333 in assay [7] and 0.535 in assay [8]. For the same compound, the composite Z-score in assay [1] is 0.523 (inactive).
Turning to `COC(=O)[C@@]1(Cc2ccccc2)[C@H]2c3cc(C(=O)N4CCCC4)n(Cc4nc5ccccc5[nH]4)c3C[C@H]2CN1C(=O)c1ccccc1`, the composite z-score was determined as 1.03 with Albumin (Bos taurus); 0.537 in assay [2]; 0.404 in assay [3]; 0.653 in assay [4]; 3.34 in assay [5]; 0.988 in assay [6]. Also, the composite z-score in the assay with Sam68 (KHDRBS1) was 1.3; in assay [7] it was -0.72; in [8] it was 0.912. Besides, in [1], the composite Z-score was 0.579 (inactive).
Regarding `CO[C@H]1O[C@H](CO)[C@@H](OC(=O)Nc2ccc(Br)cc2)[C@H](OC(=O)c2cc3ccccc3[nH]2)[C@H]1OC(=O)c1cc2ccccc2[nH]1`, the composite z-score with Albumin (Bos taurus) was 0.93; in assay [2], -0.04; in [3], -0.101; in assay [4] it was 0.386; in assay [5], 1.25; in assay [6], 0.451. Also, the values for the composite z-score (in the assay on Sam68 (KHDRBS1); in [7]; in assay [8]) were 1.33, 0.283 and 1.14, respectively. The composite Z-score in assay [1] is 0.907 (inactive).
As to `COc1ccc(CCNC(=O)[C@@]2(C)c3ccccc3C(=O)N(Cc3cc(F)cc(C(F)(F)F)c3)[C@H]2c2ccc(CO)cc2)cc1`, the composite z-score is -0.825 with Albumin (Bos taurus); -0.189 in assay [2]; -0.054 in assay [3]; 0.726 in assay [4]; 1.71 in assay [5]; 0.54 in assay [6]. The results for the composite z-score (in the assay on Sam68 (KHDRBS1); in assay [7]; in [8]) were -0.342, 0.126 and -0.307, respectively. The composite Z-score in assay [1] is 0.633 (inactive).
